Measured values taken from PubChem BioAssay AID2561 (National Center for Advancing Translational Sciences (NCATS), 2010).
Records with an inconclusive call do not appear. Where a call stands in place of a potency, no number is given. Activity calls are given as the source filed them. The call rests on the fitted dose curve; in most records, active means well fitted inhibition curve with a large enough effect; inconclusive means small, poorly fitted or top-dose-only effect, or effect the other way; inactive means flat fitted curve, though single readings scatter.

What follows are compounds tested against Pyruvate kinase (Leishmania mexicana) (UniProt Q27686) (assay: Confirmation Assay for Inhibitors of Leishmania Mexicana Pyruvate Kinase (LmPK): for Probe SAR). Conditions: purified LmPK, ATP generation, Kinase-Glo luminescence; series mostly up to 57.5 µM.
Chain of Pyruvate kinase (Leishmania mexicana) (Q27686 whole entry, looked up): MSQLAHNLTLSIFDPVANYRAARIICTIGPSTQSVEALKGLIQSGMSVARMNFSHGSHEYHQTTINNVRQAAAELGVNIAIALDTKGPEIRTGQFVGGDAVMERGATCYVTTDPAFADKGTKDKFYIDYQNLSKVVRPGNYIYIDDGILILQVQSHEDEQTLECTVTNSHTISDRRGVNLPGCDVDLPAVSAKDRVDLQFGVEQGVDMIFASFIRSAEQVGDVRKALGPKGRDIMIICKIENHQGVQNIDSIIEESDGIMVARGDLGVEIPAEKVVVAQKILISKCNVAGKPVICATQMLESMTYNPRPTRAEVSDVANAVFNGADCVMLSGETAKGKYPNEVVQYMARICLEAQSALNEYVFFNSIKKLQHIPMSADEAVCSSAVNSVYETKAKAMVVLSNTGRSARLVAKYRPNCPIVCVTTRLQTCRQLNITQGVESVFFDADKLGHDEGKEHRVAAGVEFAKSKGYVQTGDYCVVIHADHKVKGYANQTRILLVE
Source text: NIH Chemical Genomics Center [NCGC] Malcolm Walkinshaw, Hugh Morgan, Linda Gilmore University of Edinburgh, UK MLPCN Grant: 1 R03 MH085697-01 NCGC Assay Overview: Pyruvate kinase (L. Mexicana) (LmPK) enzyme was supplied as a highly purified (>95% pure) sulphate-free preparation from University of Edinburgh, UK and assayed for its ability to generate ATP from ADP using phosphoenolpyruvate (PEP) as a substrate. ATP generation was detected in a coupled reaction by luciferase-mediated luminescence, an ATP-dependent process. Pyruvate kinase substrates, PEP and ADP, were present in the assay at Km and approximately 10-fold below Km respectively. The enzyme was assayed at an intermediate level of activity to screen for both inhibitors and activators.
NCGC Assay Protocol Summary: Three uL of enzyme mix (kept on ice) in assay buffer (50 mM Imidazole pH7.2, 50 mM KCl, 7 mM MgCl2, 0.01% Tween 20, 0.05% BSA) containing PEP (0.5 mM final concentration) and LmPK (0.1 nM final concentration) was dispensed into white solid bottom 1,536 well microtiter plates. 23 nL of compound were delivered by a pin tool and 1 uL of ADP mix in assay buffer (r.t; 0.1 mM final ADP concentration) was added. Plates were incubated at room temperature for 1 hour. Two uL of detection mix (Kinase-Glo, Promega; at 4 degree Celsius protected from light) was added and luminescence read by a ViewLux (Perkin Elmer) at 1 second exposure/plate. Data were normalized to the uninhibited and AC100 inhibition (no enzyme). To monitor activation, the first column contained a five-fold concentration of LmPK (0.5 nM).
Potency means the concentration at half of the fitted maximal effect.

Row | SMILES | Potency
1 | O=S1(=O)N=C(Oc2ccc(C(F)(F)F)cc2)c2ccccc21 | 3.66 µM (active)
2 | Cc1ccccc1OC1=NS(=O)(=O)c2ccccc21 | 4.43 µM (active)
3 | Cc1cc2c(s1)c1cnn(Cc3ccccc3F)c(=O)c1n2C | inactive
4 | Cc1cc(=O)oc2cc(SC3=NS(=O)(=O)c4ccccc43)ccc12 | 1.83 µM (active)
5 | CC(=O)Nc1cccc(OC2=NS(=O)(=O)c3ccccc32)c1 | 2.06 µM (active)
6 | Cc1ccccc1Nc1c(-c2ccccc2)nc2cccc(C)n12 | inactive
7 | Cc1ccc(NS(=O)(=O)c2cccc(F)c2)cc1C | inactive
8 | Cc1ccc(NS(=O)(=O)c2cc3c(cc2-c2ccco2)NC(=O)CO3)cc1C | inactive
9 | O=C1c2ccccc2C(=O)N1Cc1ccccn1 | inactive
10 | O=S1(=O)N=C(Oc2ccc(Br)cc2)c2ccccc21 | 2.91 µM (active)
11 | CNc1cccc(S(=O)(=O)N2CCN(S(=O)(=O)c3ccc4c(c3)OCCO4)CC2)c1 | inactive
12 | O=C1c2ccccc2C(=O)N1c1ncccc1O | inactive
13 | Cc1cc(N2C(=O)c3ccccc3C2=O)n[nH]1 | inactive
14 | Cc1ccc(NS(=O)(=O)c2cc3c(cc2Cl)CCC(=O)N3)cc1C | inactive
15 | Cc1cc(C)c2nc(C3C(=O)c4ccccc4C3=O)ccc2c1 | inactive
16 | Cc1ccc(-c2nc3ccccn3c2Nc2ccccc2C)o1 | inactive
17 | Cc1ccc(NS(=O)(=O)c2ccc3c(c2)NC(=O)CO3)cc1C | inactive
18 | Cc1ccc(NS(=O)(=O)c2cc3c(cc2C)NC(=O)CO3)cc1C | inactive
19 | Cc1ccc(NS(=O)(=O)c2ccc3c(c2)n(C)c(=O)n3C)cc1C | inactive
20 | Cc1ccc2nc(-c3ccc(C)o3)c(Nc3ccccc3)n2c1 | inactive

Row | SMILES | Potency
21 | Cc1ccc(NS(=O)(=O)c2ccc3c(ccn3C)c2)cc1C | inactive
22 | O=S1(=O)N=C(Oc2ccc(-c3ccccc3)cc2)c2ccccc21 | 4.11 µM (active)
23 | O=C1c2ccccc2C(=O)N1c1ccccn1 | inactive
24 | O=S1(=O)N=C(Oc2cccc(Br)c2)c2ccccc21 | 3.66 µM (active)
25 | COc1ccc(NS(=O)(=O)c2ccccc2C(=O)O)cc1 | inactive
26 | Cc1ccn2c(NC3CCCCC3)c(-c3ccc(C)o3)nc2c1 | inactive
27 | Cc1ccc(NS(=O)(=O)c2cc3c(cc2-c2ccccc2)NC(=O)CO3)cc1C | inactive
28 | COc1ccccc1OC1=NS(=O)(=O)c2ccccc21 | 4.31 µM (active)
29 | CCNc1cccc(S(=O)(=O)N2CCN(S(=O)(=O)c3ccc4c(c3)OCCO4)CC2)c1 | inactive
30 | Cc1cccc(OC2=NS(=O)(=O)c3ccccc32)c1 | 7.02 µM (active)
31 | Cc1ccc(NS(=O)(=O)c2cc3c(cc2-c2ccsc2)NC(=O)CO3)cc1C | inactive
32 | O=S1(=O)N=C(Oc2ccccc2)c2ccccc21 | 8.01 µM (active)
33 | COC(=O)c1ccc2c(c1)S(=O)(=O)N=C2Sc1cc(C)ccc1C | 8.19 µM (active)
34 | O=S1(=O)N=C(Oc2ccccc2Br)c2ccccc21 | 5.8 µM (active)
35 | CC(=O)N1CCc2cc(S(=O)(=O)Nc3ccc(C)c(C)c3)ccc21 | inactive
36 | COc1cccc(OC2=NS(=O)(=O)c3ccccc32)c1 | inactive
37 | Nc1ccc2c(c1)C(=O)NS2(=O)=O | inactive
38 | Cc1ccc(Nc2c(-c3ccc(C)s3)nc3ccccn23)cc1 | inactive
39 | COc1ccc(NS(=O)(=O)c2ccccc2)cc1NS(=O)(=O)c1ccccc1 | inactive
40 | O=S1(=O)N=C(Oc2ccccc2-c2ccccc2)c2ccccc21 | 3.66 µM (active)
